In all, about 52,000 compounds went through this assay and about 1,700 (3.3%) were called active. The sample holds actives, similar compounds and a random draw of the others, so the mix is not that of the screen. Values without a mark were called inactive. No stated cut-off is given here; in the data, active means survival mostly below about 52% (no sharp cut-off); inactive means mostly above about 56%.

We go through 85 molecules from PubChem BioAssay AID463173 (ICCB-Longwood Screening Facility, Harvard Medical School, 2010).

The subject of this assay is Wild type. In words: growth inhibition of S. aureus wild type versus tarO mutant, primary screen, teichoic acid synthesis inhibitors, RN4220, OD600 (AID 463173). Particulars: S. aureus RN4220 wild type/DeltatarO growth, OD600, 18 h, hits give low values, screened at 18.75 µg/mL (by protocol).
Take `CN1CC2(C)CN(C(=O)c3ccccc3Cl)CC(C)(C1)C2`: the survival is 112%.
With `CN(C(=O)c1ccc2c(c1)N(Cc1cccc(Cl)c1)C(=O)c1ccccc1S2=O)C1CCCCC1` (stereo not given), the survival is 95%.
With `Cc1ccccc1NC(=O)c1c(NC(=O)c2ccco2)sc2c1CCC(C(C)(C)C)C2` (stereo not given), the survival is 75%.
The result for `CCCCn1c(SCC(=O)NCc2ccc(C)cc2)nc2c(sc3ccccc32)c1=O` reads 69%.
`CCc1nn2c(=O)cc(COC(=O)c3cccc(NC(=O)c4ccccc4C)c3)nc2s1`: the survival is 91%.
`Cc1nn(CCC(=O)N2CCN(c3ccccc3)CC2)c(C)c1S(=O)(=O)N1CCCC1`: the survival is -6% (active).
The result for `CCOc1ccc(-c2cnc(NCc3ccc(OC)cc3OC)n2C)cc1` reads 68%; that for `Cc1ccc(-c2nc(NC(=O)CSc3ccc4ccccc4n3)ns2)cc1`, 83%.
The result for `CC1Cc2ccccc2N1C(=O)c1cc2sccc2n1Cc1ccc(F)cc1` (stereo not given) reads 119%; that for `Cc1cc(C)cc(NC(c2nnc(-c3cccc(F)c3)o2)c2ccc(F)cc2Cl)c1` (stereo not given), 37%; that for `CCOc1ccc(NC(=O)c2c(NC(=O)Cc3ccccc3)sc3c2CCCC3)cc1`, 69%.
On to `CC(Nc1ccc(-c2nc(-c3ccncc3)no2)cc1[N+](=O)[O-])c1ccccc1` (stereo not given), for which the survival was 87%.
Consider `COc1ccc(-c2cc(C(F)(F)F)nc(SCC(=O)N3CCCCC3)n2)cc1OC`, for which the survival is 90%.
The result for `COc1ccc(-c2[nH]c(-c3ccccc3)nc2SCC(=O)NC2CCCC2)cc1` reads 80%; that for `COc1ccc(N2CCN(CC(=O)c3ccc(OC)c(OC)c3)CC2)cc1`, 106%; that for `Cc1ccc(C)n1-c1cccc2cccnc12`, 103%.
In the case of `COC(=O)C(CCSC)NC(=O)Cn1ncc2c([nH]c3ccccc32)c1=O` (stereo not given), the survival is 47%.
Turning to `CCn1c(=NC(=O)c2ccc(S(=O)(=O)N3CCCCC3)cc2)sc2cccc(OC)c21`, the survival is 68%.
The result for `NC(=O)CSc1ncc2c(n1)-c1ccccc1N(Cc1ccccc1)S2(=O)=O` reads 69%; that for `Cc1cc(Br)ccc1NC(=O)c1cc2c(s1)-c1ccccc1SC2`, 78%; that for `COc1ccccc1N1CCN(CC(O)COc2cc(C)cc(C)c2)CC1` (stereo not given), 82%.
To `COCCCNC(=O)c1ccc(CSc2nc3cccnc3n2Cc2ccc(OC)cc2)cc1` belongs 94%; to `O=C(c1cc2c(=O)oc3ccccc3c2s1)N1CCN(c2cccc(Cl)c2)CC1`, 145%.
Consider `O=C(COCc1cc(-c2ccco2)on1)Nc1cccc(Cl)c1Cl`, for which the survival is 0% (active).
In the case of `COc1cc(NC(=O)CC(C)S(=O)(=O)c2cc3c4c(c2)CCN4C(=O)CC3)cc(OC)c1` (stereo not given), the survival is 76%.
The result for `Cn1c(SCCC(=O)O)nnc1-c1ccncc1` reads 105%; that for `O=C(NCCCN1CCCCCC1)c1ccc2c(c1)sc1nc(-c3ccccc3)cn12`, 38%.
To `Cc1ccc(CNC(=O)CSCc2ccc(F)cc2)cc1` belongs 101%; to `CC(=O)c1ccc(N2CCN(C(=O)CCn3cnc4onc(-c5ccc(F)cc5)c4c3=O)CC2)cc1`, -6% (active).
To `O=C(NCCCN1CCN(c2ccc(F)cc2)CC1)Nc1ccc(Cl)cc1` belongs 64%.
On to `Cc1ccc2cc(C#N)c(SCC(=O)NCc3ccco3)nc2c1`, for which the survival was 103%.
The result for `Cc1onc(-c2c(Cl)cccc2Cl)c1C(=O)n1c(C)nc2ccccc21` reads 105%.
The result for `COC(=O)c1sc2cccc(F)c2c1S(=O)(=O)Nc1ccc(N(C)C)cc1` reads 53%.
Take `Fc1cccc(Cl)c1Cn1c(-c2cccs2)nc2ccccc21`: the survival is 26% (active).
As for `CCCn1c2ccccc2c2cnn(CC(=O)N3CCC(C)CC3)c(=O)c21`, the survival was 67%.
The result for `CCc1c(C)nc2nncn2c1NCc1ccccc1` reads 86%; that for `CCN(CC)c1nc(-c2ccc(C(C)(C)C)cc2)nc2ccccc12`, -2% (active); that for `CCCCNc1nc2ccccc2c2nc(-c3ccccc3)nn12`, -1% (active).
The result for `Cc1cc2n(n1)C(c1ccccc1)Nc1ccccc1-2` (stereo not given) reads 123%; that for `Cc1c(C(=O)Nc2ccccc2Br)oc2ccc(S(=O)(=O)N3CCOCC3)cc12`, 113%.
The result for `COc1ccc2c(c1)-c1nc(NC(=O)c3ccc(Cl)cc3)sc1CC2` reads 93%; that for `CCc1ccc2nc(N3CCCC3)c(C#N)cc2c1`, 108%.
Regarding `CSc1ccc(-c2nc3cc(C)ccn3c2Nc2ccc(C)cc2)cc1`, the survival is 87%.
The result for `CCOC(=O)c1cc(S(=O)(=O)Nc2cc(OC)ccc2OC)[nH]n1` reads 123%; that for `COc1ccc(-c2c3c(=O)n(C)c(=O)n(C)c3c3n2-c2ccccc2NC3c2ccccc2OC)cc1` (stereo not given), 64%; that for `Cc1ccc(NC(=O)COCc2cc(-c3cccs3)on2)cc1Cl`, 65%.
As to `CCOc1ccccc1NC(=O)c1cnn2c(C(F)F)cc(-c3ccccc3)nc12`, the survival is 52%.
The result for `CSc1nc2sc3c(c2c(=O)n1-c1ccccc1)CCC(C(C)(C)C)C3` (stereo not given) reads 12% (active); that for `CCOCN(C(=O)Cn1c(CC(C)C)nc2ccccc21)c1c(C)cccc1CC`, 5% (active).
The result for `N#Cc1ccc(CSc2nnc(-c3ccc(Br)cc3)o2)cc1` reads 74%; that for `CCn1c(COc2ccc(Cl)cc2Cl)nc2ccccc21`, 78%; that for `CCC(C)c1ccc(OCC(=O)Nc2cccc(-c3nc4ncccc4o3)c2)cc1` (stereo not given), 6% (active).
The result for `Cc1cc(C)cc(-n2c(SCC(=O)N3CCc4ccccc43)nc3c([nH]c4ccccc43)c2=O)c1` reads 14% (active); that for `CCCN1CCN(c2cc3c(cc2F)c(=O)c(S(=O)(=O)c2ccc(CC)cc2)cn3CC)CC1`, 70%.
With `CCCN(C(=O)c1sc2nc3n(c(=O)c2c1C)CCCC3)c1ccccc1C`, the survival was 80%.
Turning to `COc1ccc(Cn2c(=O)c3ccccc3n3c(-c4cccc(OC)c4OC)nnc23)cc1`, the survival is 87%.
To `Cc1ccc(S(=O)(=O)Nc2cccc(-c3ccc(N4CCCCC4)nn3)c2)s1` belongs 64%.
The result for `CN(C(=O)CSc1nc2ccc(NC(=O)c3ccccc3)cc2s1)c1ccccc1` reads 77%.
In the case of `CS(=O)(=O)CC[C@@H](C(=O)NCCc1ccccc1)N1Cc2ccccc2C1=O`, the survival was 90%.
Regarding `Cc1noc(-c2ccc(-c3noc(-c4ccccc4)n3)cc2)n1`, the survival was -6% (active).
As to `Cc1cc(C)cc(NC(=O)CCS(=O)(=O)c2cccc3nsnc23)c1`, the survival was 64%.
For `CCCn1cc(S(=O)(=O)c2ccccc2)c(=O)c2cc(F)c(N3CCCC(C)C3)cc21` (stereo not given), the survival was 71%.
Take `COc1cc(NS(=O)(=O)c2cnc(N)nc2)cc(OC)c1`: the survival was 64%.
As for `Cc1ccc(NC(=O)C(=O)NCCc2csc3nc(-c4ccccc4C)nn23)cc1Cl`, the survival was 82%.
With `CCOc1ccc(OCC)c(NS(=O)(=O)c2c(C(=O)N3CCC(C)CC3)c(C)n(C)c2C)c1`, the survival was 0% (active).
Turning to `O=c1c2c3c(sc2nnn1Cc1ccc(Br)cc1)CCCC3`, the survival is 28%.
For the molecule `CCCCN(CC)CCCNC(=O)c1cc2c(=O)oc3ccc(C)cc3c2s1`, the survival was 97%.
For the molecule `COC(=O)c1ccc(NC(=O)N2CCC(CN3CCc4ccccc4C3)CC2)cc1`, the survival was 1% (active).
With `CCc1ccc(C2C(C(=O)Nc3ccccc3)=C(C)Nc3c(C(=O)Nc4ccc(C)cc4)cnn32)cc1` (stereo not given), the survival was -1% (active).
To `CCCCN1C(=O)CN(C2CCCCCC2)C(=O)C1c1ccc(OCCC)c(OC)c1` (stereo not given) belongs 87%; to `CN(C)CCNC(=O)C(=O)NCC(c1ccc2c(c1)OCO2)N1CCOCC1` (stereo not given), 73%.
Take `Cc1cccc(NC(=O)CSc2nc3ccccc3nc2N2CCC(C)CC2)c1`: the survival is -9% (active).
Take `COc1ccc(OC)c(C2N=C(N)Nc3nc4ccccc4n32)c1` (stereo not given): the survival was 72%.
With `CCCCCn1c(C(C)NC(=O)c2ccccc2)nc2ccccc21` (stereo not given), the survival was 77%.
For the molecule `CCN(CCCNC(=O)CN1N=C(c2ccccc2)CCC1=O)c1cccc(C)c1`, the survival was 136%.
The result for `CCOC(=O)c1c(Nc2cc(C)cc(C)c2)nnc(-c2ccccc2)c1-c1ccccc1` reads 38%; that for `c1ccc(-c2cc3ccsc3s2)cc1`, 111%; that for `COc1ccc(CCNC(=O)CCc2c(C)c3cc4c(C)coc4c(C)c3oc2=O)cc1OC`, 105%.
For `Cc1ccc(OCc2nc3ccccc3n2CC(C)C)cc1`, the survival was -1% (active).
Consider `O=C1c2[nH]nc(-c3ccccc3O)c2C(c2ccc(Cl)cc2)N1Cc1ccco1` (stereo not given), for which the survival is -1% (active).
To `CC(=O)N1c2ccccc2C(=O)C1N1CCN(c2cc(Cl)ccc2C)CC1` (stereo not given) belongs 138%.
The result for `COc1ccc2nc3oc(C(=O)NCc4ccccc4OC)cc3cc2c1` reads 88%; that for `O=C(NC1CCCCCC1)c1ccc(CS(=O)c2ccc(Br)cc2)o1` (stereo not given), 94%; that for `COc1ccc(Cl)cc1NC(=O)c1cnc(SC)nc1-c1ccccc1`, 22%.
For `Cc1cc(C(F)F)n2nc(C(=O)Nc3ccc(F)c(Cl)c3)nc2n1`, the survival is 83%.
